Compound activity (PubChem BioAssay)
Sampled rows, rich in hits. Any-hit rate of the full collection: about 1.8%.
Mcl1-Bid inh: Mcl-1/Bid interaction inhibition; Q07820; TR-FRET Mcl-1/Bid-Dy647 peptide binding, 1536-well; inhibition, % at 21.7 µM; 0.97% of 220,000 active; AID 1021;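 active = compounds that cut the binding signal by more than half at the single screening dose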;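 also: His-tagged Mcl-1 with europium anti-His antibody binding Bid BH3 peptide; 0% = Mcl-1 plus peptide wells and 100% = peptide-only wells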
Target sequence (Q07820 whole entry, looked up): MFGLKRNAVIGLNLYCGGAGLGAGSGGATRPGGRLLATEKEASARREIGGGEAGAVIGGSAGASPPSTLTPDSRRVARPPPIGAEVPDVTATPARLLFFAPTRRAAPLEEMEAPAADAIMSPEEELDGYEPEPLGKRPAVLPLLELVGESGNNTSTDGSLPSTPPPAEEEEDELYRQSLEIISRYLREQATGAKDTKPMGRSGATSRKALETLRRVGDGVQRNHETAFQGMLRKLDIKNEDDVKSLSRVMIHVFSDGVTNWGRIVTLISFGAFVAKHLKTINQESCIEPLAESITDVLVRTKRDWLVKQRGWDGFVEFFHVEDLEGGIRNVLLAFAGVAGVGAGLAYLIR
TLR4-MyD88 BLA: TLR4-MyD88 interaction inhibition in cells; HeLa CL3-4 TLR4/MyD88 BLA complementation, FRET ratio; O00206+Q99836; 0.18% of 200,000 active; AID 861; inhibition, % at 8.4 µM; in the data active = inhibition above about 25%;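 also: 0% = vehicle and 100% = reference inhibitor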
Bim-Mcl-1: human Bim-Mcl-1 interaction inhibition; inhibition, % at 10 µM; Bead-based flow cytometry, Bim peptide-Mcl-1 binding; 0.1% of 190,000 active; AID 1009; in the data active = inhibition above about 40%;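 also: 0% = no compound tracer wells and 100% = peptide blocker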
NOD2-RIPK2 inh: NOD2-RIPK2 protein interaction inhibition | 0.38% of 360,000 active | AID 624267 | CHO BLA complementation NOD2-RIPK2, CCF4 ratio | inhibition, % at 4.98 µM; in the data active = inhibition above about 21%;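 also: 0% = vehicle only and 100% = reference blocker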
TLR9-MyD88 inh: TLR9-MyD88 interaction inhibition. Q9NR96+Q99836. CHO BLA complementation TLR9-MyD88, CCF4 FRET ratio. inhibition, % at 4.98 µM. 0.21% of 340,000 active. AID 504734;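 active = inhibition above the mean over all tested compounds plus 3 SD, cut at about 21% in these data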;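 also: 0% = DMSO only wells and 100% = clavulanate BLA inhibitor control wells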
Mcl1-Noxa inh: disrupts binding of human Mcl-1 to Noxa peptide; 1.5% of 220,000 active; AID 1022; inhibition, % at 21.7 µM; TR-FRET Mcl-1/Noxa peptide binding, 2 h;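 active = compounds that cut the protein-peptide binding signal by more than 50% relative to plate controls in a single-dose test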;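 also: His-tagged Mcl-1 with rhodamine Noxa BH3 peptide and terbium anti-His antibody; 0% = Mcl-1 plus Noxa peptide wells and 100% = peptide-only wells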
Numbers without * were called inactive; · = not tested or not shown.

SMILES	Mcl1-Bid inh	TLR4-MyD88 BLA	Bim-Mcl-1	NOD2-RIPK2 inh	TLR9-MyD88 inh	Mcl1-Noxa inh
CC(=O)Nc1ccc(Nc2nc(-c3cc4ccccc4oc3=O)cs2)cc1	·	·	·	15	-9	·
CCN(CC)c1ccc(NC(=O)COC(=O)/C=C/c2nc3ccccc3s2)cc1	-3	-2	0	-12	-1	56*
O=C(c1ccccc1)N1CCN(C(=O)c2ccc([N+](=O)[O-])cc2)CC1	10	-3	-3	-1	-3	54*
CNc1nc2ccccc2n1/N=C/c1cccc(OC)c1OC	-16	-1	57*	-2	-12	12
Cc1cc(NC(=O)CN2CCCCCCC2)no1	64*	2	-4	1	-6	21
CCOc1cccc(C(=O)Nc2ccc3ccccc3c2)c1	·	·	·	7	-8	·
COCc1cn(CC(C)n2c(=O)c3ccccc3n2Cc2cc(C(C)C)no2)nn1 (stereo not drawn)	·	·	·	2	·	·
COC1=Nc2ccccc2/C=C\c2ccccc21	·	·	·	1	-10	·
Cc1nc([N+](=O)[O-])c(Br)n1CC(=O)c1ccc(Cl)cc1	-2	7	0	15	-3	11
O=C(O)Cn1nnc(-c2ccc(OCc3ccccc3)cc2)n1	·	·	·	1	1	·
O=C(O)c1cc(Cl)c2c(c1)[C@@H]1C=CC[C@@H]1[C@H](c1ccc(S(=O)(=O)N3CCOCC3)cc1)N2	-7	4	0	-4	-4	23
CCOC(=O)[C@]12CCCC=C1N(Cc1ccc(Cl)cc1Cl)C(=O)[C@H](CC(=O)NCc1cccc3ccccc13)C2	·	·	·	10	·	·
CN1CCN(C(c2cccnc2)c2ccc3cccnc3c2O)CC1 (stereo not drawn)	-6	-10	2	1	-9	52*
Nc1ncncc1-c1ccc2ccccc2c1	-41	·	·	4	-2	-10
COc1ccc(-c2csc(NC(=O)CSc3nc(C)nc4sc(C(=O)O)c(C)c34)n2)cc1	36	·	·	6	-2	99*
Cc1ccc(C)c(S(=O)(=O)/N=C2\C=C(NS(=O)(=O)c3ccccc3)C(=O)c3ccccc32)c1	·	·	·	0	-9	·
O=C1S/C(=C/c2ccc(N3CCOCC3)o2)C(=O)N1Cc1ccc(F)cc1	12	10	0	1	6	35
Cc1ccc(N(CCC#N)C(=O)COC(=O)C2=COCCO2)cc1	·	·	·	0	10	·
CC[n+]1c(/C=C/N(C)c2ccccc2)n(-c2ccccc2)c2ccc(-c3nc4ccccc4s3)cc21	·	·	·	31*	17	·
Cc1ncc([N+](=O)[O-])n1S(=O)(=O)c1cc(Cl)ccc1Cl	·	·	·	11	-5	·
CC1CCCN(Cc2c(O)ccc3c2O/C(=C\c2ccco2)C3=O)C1 (stereo not drawn)	-4	7	0	13	2	58*
CCOC(=O)CC1=CSC2=NS(=O)(=O)CCN12	-3	3	-4	-7	4	74*
N#CCC(=O)Nc1ccc(C(=O)OCC(=O)N2CCCC2=O)cc1	·	·	·	-6	-3	·
CCCCC(C(=O)OCC)C(N)Cc1ccc(F)cc1 (stereo not drawn)	2	8	98*	-6	-12	24
Cc1ccccc1NC(=O)c1cccc(C(=O)Nc2ccccc2C)n1	·	·	·	-8	-5	·
SMILES	Mcl1-Bid inh	TLR4-MyD88 BLA	Bim-Mcl-1	NOD2-RIPK2 inh	TLR9-MyD88 inh	Mcl1-Noxa inh
Cc1ccc(Cl)c(OCCCN(C)Cc2ccccc2)c1	77*	·	·	-16	-8	18
COc1ccc(S(=O)(=O)Nc2c(C)nc3nc[nH]n3c2=O)cc1	66*	6	-4	-12	19	7
O=C(O)Cc1sc(Nc2ccc(Cl)cc2)nc1-c1cccs1	-27	1	-6	·	·	73*
COc1ccc(NC(=O)Cc2ccc(Cl)c(Cl)c2)cn1	-15	-13	2	-4	2	8
O=C(O)c1ccccc1C(=O)c1ccc(Br)s1	-20	-2	1	0	16	54*
N#C/C(=C\c1ccc(C(=O)O)cc1)c1nc2sc3c(c2c(=O)[nH]1)CCCC3	13	·	·	7	6	74*
Cc1cc(Cl)ccc1NC(=S)N1CCN(Cc2ccc3c(c2)OCO3)CC1	-26	-10	-2	-5	6	17
Cc1ccc(OCCC(=O)OCC(=O)Nc2cc(C)nn2-c2ccccc2)cc1	·	·	·	-2	-3	·
Cc1nn(-c2ccccc2)c(C)c1/C=N/NC(=O)CSc1nc2ccccc2c(=O)n1-c1ccc(Br)cc1	11	-8	0	-3	-6	6
Nc1ccc(-c2ccc(N)c([N+](=O)[O-])c2)cc1[N+](=O)[O-]	15	-11	2	1	-6	51*
Cc1ccc(-c2nc3c(c(=O)[nH]c(=O)n3Cc3ccccc3)n2C)s1	65*	·	·	·	·	15
CC1(OC(=O)c2cccs2)C(=O)C=C2C=C3CCCN3C=C2C1=O (stereo not drawn)	-64	·	·	7	3	72*
COc1cc(/C=N/N(C)c2ccccc2)ccc1O	-36	-10	0	-5	-10	56*
Cc1ccc2nc(-c3cccc(SC4CCCCC4)c3)c(NC3CCCCC3)n2c1	·	·	·	-4	5	·
O=C(/C=C/c1ccco1)c1ccc(NC(=O)C23CC4CC(CC(C4)C2)C3)cc1	31	-4	-4	0	12	60*
CN=c1scc(-c2ccc(F)cc2)n1/N=C/c1ccc(O)c(O)c1	-45	-2	0	2	3	35
CC1(c2ccccc2Cl)NC(=O)N(CC(=O)NCc2ccc3c(c2)OCO3)C1=O (stereo not drawn)	·	·	·	-11	-7	·
Nc1ccc(C(=O)N/N=C\c2cc(N=Nc3cccc4ccccc34)ccc2O)cc1	65*	3	0	-1	8	·
O=[N+]([O-])c1ccc2c(c1)ncn2-c1ccccc1	82*	-16	-1	-4	9	-16
COc1cc(OC)cc(C(=O)N(CCCN2C(=O)c3cccc4cccc(c34)C2=O)c2cccc(OC)c2)c1	84*	-15	-3	-3	-8	-5
CC(C)CC1NC(=S)N(C2CCCCC2)C1=O (stereo not drawn)	-62	-12	0	-7	0	7
CCCCc1ccc(S(=O)(=O)NC(=O)C2(C)CCN2C(=O)CCc2cccs2)cc1 (stereo not drawn)	·	·	·	6	·	·
O=c1[nH]c(-c2ccccc2Cl)nc2c1sc(=S)n2-c1ccccc1	89*	19	1	-2	19	44
COc1ccc(NC(=O)/C(C#N)=C\c2ccc(Br)o2)cc1	-75	·	·	0	1	17
COCCN(CCOC)S(=O)(=O)c1ccc(C(=O)Nc2c(C)n(C)n(-c3ccccc3)c2=O)cc1	-18	·	·	-14	4	102*
COC(=O)c1cc(Br)ccc1NC(=O)Nc1ccccc1	-5	3	-6	5	2	73*
